ELG1 genotoxic: induces genotoxicity in HEK293T cells with luciferase-tagged ELG1; HEK293T ELG1-luciferase reporter, luminescence, 16 h; Potency, µM (top dose mostly 46 µM), without a hit: top-dose activity change, positive = activation, hits mostly activators; 1.3% of 330,000 active; AID 504466; also: % of control where 0% means no effect; nearly all actives have a fitted effect of over 60% in size
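HEK293T cells expressing luciferase-tagged ELG1 were treated with compound or DMSO for 16 hr at 37°C. Luciferase activity was then read after 30 min with ONE-Glo at room temperature; rising signal flags genetic stress.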
SMN2 splice up: enhancers of SMN2 splice variant expression. HEK293 SMN2-luciferase splicing reporter, luminescence, 30-36 h. Potency, µM (doses to about 46.1 µM), for the others: at the highest dose activity change, positive = activation, most hits filed as activators. 2.8% of 210,000 active. AID 1458; also: % of control where 0% means no effect; nearly all actives have a fitted effect of over 55% in size
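qHTS luciferase splicing reporter: luminescence rises when SMN2 exon 7 is included in transfected HEK293 cells. Compound exposure lasted 30-36 h at 37C, with 4.5 mM final sodium butyrate as control, followed by a ONE-Glo read.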
Rab9 prom act: activators of Rab9 promoter; 2.8% of 320,000 active; Potency, µM (titrated, usually from 9.22 µM), inactives show at the top dose activation, negative = inhibition, most hits filed as activators; Huh7 Rab9 promoter-luciferase reporter, luminescence, 24 h; AID 485297; also: % of control where 0% means no effect; nearly all actives have a fitted effect of over 60% in size
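Luminescence from Amplite-detected luciferase (10 minutes, ambient) reports Rab9 promoter activation. Before that, stable Rab9-luciferase Huh7 cells (1500/well, reduced-serum OP-MEM I plus 10% FBS) were exposed to compound for 24 hours at 37C.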
FLuc modulator: inhibits or activates purified firefly luciferase, miR-21 counter-screen; purified FLuc, Km substrates, luminescence inhibition; AID 588342; Potency, µM (titrated, usually from 57.5 µM), without a hit: at the highest dose activity change, negative = inhibition, hits mostly inhibitors; 6.9% of 360,000 active; P08659;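 also: plate controls were vehicle for no effect and reference inhibitor for full effect; nearly all actives have a fitted effect of over 55% in size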
Target sequence (P08659 whole entry, looked up): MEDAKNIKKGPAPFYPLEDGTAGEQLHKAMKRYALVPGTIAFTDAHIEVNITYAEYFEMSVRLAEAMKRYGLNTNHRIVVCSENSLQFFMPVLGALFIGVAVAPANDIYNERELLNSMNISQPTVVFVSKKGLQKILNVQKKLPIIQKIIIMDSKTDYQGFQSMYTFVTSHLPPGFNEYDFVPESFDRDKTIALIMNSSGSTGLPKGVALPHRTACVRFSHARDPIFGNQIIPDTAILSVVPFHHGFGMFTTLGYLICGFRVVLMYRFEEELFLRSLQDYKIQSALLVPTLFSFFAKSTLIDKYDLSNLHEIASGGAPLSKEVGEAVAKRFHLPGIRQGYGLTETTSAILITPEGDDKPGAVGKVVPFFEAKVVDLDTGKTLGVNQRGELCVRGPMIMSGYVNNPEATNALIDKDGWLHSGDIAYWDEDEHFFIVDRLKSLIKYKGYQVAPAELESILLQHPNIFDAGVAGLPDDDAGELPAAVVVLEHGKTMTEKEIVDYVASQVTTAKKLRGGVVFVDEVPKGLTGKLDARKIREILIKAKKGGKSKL
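Purified P. pyralis luciferase, 10 nM final, with Km-level 10 uM D-luciferin and 10 uM ATP in 50 mM Tris acetate pH 7.5, 10 mM Mg acetate, 0.01% Tween-20, 0.05% BSA; 6-point qHTS titration about 60 µM downward; luminescence read.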
KinaseGlo FLuc: blocks Kinase-Glo luciferase, a counter-screen artifact; Kinase-Glo luciferase, ATP luminescence, 8 min; Q27757; Potency, µM (highest dose often 38.3 µM), for the others: top-dose activity change, negative = inhibition, usual class: inhibitors; 0.28% of 200,000 active; also: % is scaled to controls: 0 for no effect and ±100 for the full control effect; nearly all actives have a fitted effect of over 60% in size
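Compound is pinned into ATP-containing buffer (10 uM ATP, imidazole pH 7.2, 7 mM MgCl2). Kinase-Glo luciferase reagent is then added. Light output is recorded following an 8-min room-temperature incubation.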
NPC1 promoter act: activates the NPC1 promoter. Huh7 NPC1 promoter luciferase reporter, 24 h. 2.4% of 320,000 active. Potency, µM (titrated, usually from 9.22 µM), inactives show at the highest dose activation, most hits filed as activators. AID 485313; also: % of control where 0% means no effect; nearly all actives have a fitted effect of over 60% in size
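Luminescence from an NPC1 promoter-driven luciferase reporter in stably transfected Huh7 cells was measured after 24 h compound treatment at 37 °C, followed by 10 min ambient incubation with luciferase detection reagent.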
The depositor's hits bear a star. In the library only some 7.3% were active in any assay of this set; here they are far more common. Calls follow the shape of the dose curve; as a rule, active = well fitted curve in the direction sought with a large enough effect; inconclusive = small, poorly fitted or top-dose-only effect, or another doubt; inactive = no such curve, though single readings can be large; an effect the other way counts as inactive or inconclusive. Potency is read from the fitted curve at half-maximal effect.

What do the screens show for `Cc1ccc(NC(=O)Cc2nnc(N)s2)cc1`?
ELG1 genotoxic: 3%; Rab9 prom act: 1%; FLuc modulator: -5%; NPC1 promoter act: -3%

What do the screens show for `CN(C)c1ccc(N=Nc2ccccc2C(=O)OCC(=O)N2CCCC2)cc1`?
ELG1 genotoxic: 9%; SMN2 splice up: inconclusive; Rab9 prom act: 0%; FLuc modulator: 2.1µM*; KinaseGlo FLuc: 1%; NPC1 promoter act: 15%

How did COc1ccc2nc(C)cc(SCC(=O)N/N=C/c3ccccc3)c2c1 do in these assays?
ELG1 genotoxic: -1%; SMN2 splice up: 3%; Rab9 prom act: -4%; FLuc modulator: -2%; KinaseGlo FLuc: 1%; NPC1 promoter act: -2%

What do the screens show for `COc1ccccc1C(=O)N/N=C/c1cnc2ccccc2n1`?
ELG1 genotoxic: inconclusive; SMN2 splice up: 16µM*; Rab9 prom act: inconclusive; FLuc modulator: inconclusive; KinaseGlo FLuc: -3%; NPC1 promoter act: inconclusive

Results for COc1ccc(/C=C/C(=O)Nc2cccc(N3CCOCC3)c2)cc1OC ?
ELG1 genotoxic: -5%; SMN2 splice up: 11%; Rab9 prom act: 3%; FLuc modulator: 27µM*; KinaseGlo FLuc: 0%; NPC1 promoter act: 4%

How did CCC(=O)NCc1nc2ccccc2n1Cc1ccccc1F do in these assays?
ELG1 genotoxic: 1%; SMN2 splice up: -9%; Rab9 prom act: -1%; FLuc modulator: 2%; KinaseGlo FLuc: 0%; NPC1 promoter act: -3%

Results for Nc1nc(-c2ccco2)nn1C(=O)c1ccccc1Cl ?
ELG1 genotoxic: 19%; SMN2 splice up: -14%; Rab9 prom act: -5%; FLuc modulator: 4%; KinaseGlo FLuc: -3%; NPC1 promoter act: -1%

Results for COc1ccc(-n2cnc3cc(NS(=O)(=O)c4ccccc4)ccc32)cc1 ?
ELG1 genotoxic: 3%; SMN2 splice up: 28%; Rab9 prom act: 0%; FLuc modulator: inconclusive; KinaseGlo FLuc: 3%; NPC1 promoter act: 3%

What do the screens show for `COc1ccc(Cn2cc(S(=O)(=O)c3ccc(Cl)cc3)c(=O)c3cc4c(cc32)OCO4)cc1`?
SMN2 splice up: 2%; FLuc modulator: -2%

Results for COc1ccc(N2C(=O)/C(=C/c3cccs3)NC2=S)cc1 ?
ELG1 genotoxic: 4%; SMN2 splice up: inconclusive; Rab9 prom act: 0%; FLuc modulator: inconclusive; KinaseGlo FLuc: 3%; NPC1 promoter act: 0%

Results for Cc1ccc(C(=O)/C=C/c2cn(CN3CCN(C)CC3)c3ccccc23)cc1 ?
ELG1 genotoxic: 15µM*; SMN2 splice up: 14%; Rab9 prom act: inconclusive; FLuc modulator: 4.8µM*; KinaseGlo FLuc: -4%; NPC1 promoter act: inconclusive

How did CCOC(=O)C1CCN(c2ccc(-c3cccs3)nn2)CC1 do in these assays?
ELG1 genotoxic: inconclusive; Rab9 prom act: 4%; FLuc modulator: 0.76µM*; NPC1 promoter act: 22%

What do the screens show for `CC[C@]12CCCN3CCc4c(n(c5ccccc45)[C@@](O)(C(=O)OC)C1)[C@@H]32`?
ELG1 genotoxic: 16µM*; Rab9 prom act: 18%; FLuc modulator: -19%; NPC1 promoter act: 5%

How did CCOC(=O)c1cc(-c2csc(Nc3ccccc3Cl)n2)on1 do in these assays?
ELG1 genotoxic: 2%; Rab9 prom act: 2%; FLuc modulator: inconclusive; NPC1 promoter act: 0%

Results for COc1ccc(Cl)cc1C(=O)Nc1ccncc1 ?
ELG1 genotoxic: -4%; Rab9 prom act: 7%; FLuc modulator: -19%; NPC1 promoter act: -5%

Screening data from PubChem.
